TbPYK inhibitor: qHTS of Trypanosoma Brucei Inhibitors | TbPYK enzyme, Kinase-Glo Plus ATP luminescence, 45 min | Potency, µM (top dose mostly 76.8 µM), for inactives: top-dose activity, negative = inhibition, hits mostly inhibitors | hit rate 0.12% among 410,000; active = well fitted curve in the direction sought with a large enough effect; inconclusive = small, poorly fitted or top-dose-only effect, or another doubt; inactive = no such curve, though single readings can be large; an effect the other way counts as inactive or inconclusive; note: potency is the fitted concentration of half-maximal effect; % is set by controls: 0 for no effect and ±100 for the full control effect; nearly all actives have a fitted effect of over 50% in size
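In this concentration-response screen, enzyme-free wells defined baseline while DMSO plates tracked drift. Each reaction combined TbPYK, substrate, compound and 130 uM ADP for 45 min at room temperature. Kinase-Glo Plus luminescence gave the signal.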
LmPK inhibitor: qHTS Assay for Inhibitors of Leishmania Mexicana Pyruvate Kinase (LmPK). hit rate 0.37% among 290,000. purified LmPK, Kinase-Glo ATP luminescence, 1 h. Q27686. Potency, µM (titrated, usually from 57.5 µM), without a hit: at the top dose activity change, negative = inhibition, usual class: inhibitors; active = well fitted curve in the direction sought with a large enough effect; inconclusive = small, poorly fitted or top-dose-only effect, or another doubt; inactive = no such curve, though single readings can be large; an effect the other way counts as inactive or inconclusive; note: potency is the fitted concentration of half-maximal effect; % is set by controls: 0 for no effect and ±100 for the full control effect
Target sequence (Q27686 whole entry, looked up): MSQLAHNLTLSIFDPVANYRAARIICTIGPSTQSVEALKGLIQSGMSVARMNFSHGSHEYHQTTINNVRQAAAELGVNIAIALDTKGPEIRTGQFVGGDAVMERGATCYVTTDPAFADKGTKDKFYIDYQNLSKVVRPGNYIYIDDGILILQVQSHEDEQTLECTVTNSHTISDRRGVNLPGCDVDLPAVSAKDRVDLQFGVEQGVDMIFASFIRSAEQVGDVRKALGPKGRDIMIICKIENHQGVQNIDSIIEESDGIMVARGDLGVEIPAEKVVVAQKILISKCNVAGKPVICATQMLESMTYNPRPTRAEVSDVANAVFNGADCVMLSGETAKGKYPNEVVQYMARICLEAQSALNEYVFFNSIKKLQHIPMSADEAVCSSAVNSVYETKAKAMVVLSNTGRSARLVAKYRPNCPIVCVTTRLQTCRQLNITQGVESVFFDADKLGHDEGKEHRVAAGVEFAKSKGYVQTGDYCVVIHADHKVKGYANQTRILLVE
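Pyruvate kinase activity monitored as ATP production (luciferase luminescence). Conditions: 0.1 nM enzyme, 0.5 mM PEP, 0.1 mM ADP, 1 h, RT; normalized against uninhibited and no-enzyme wells.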
SARS PLP yeast: qHTS of Yeast-based Assay for SARS-CoV PLP; S. cerevisiae expressing SARS-CoV PLpro, growth rescue; Potency, µM (titrated, usually from 32.9 µM), for the others: at the top dose activity, positive = growth rescue, most hits filed as activators; hit rate 0.19% among 330,000; AID 485353, 2010; note: potency is the fitted concentration of half-maximal effect; 0% is about no effect; nearly all actives have a fitted effect of over 55% in size
NS1 inh: qHTS Assay for Inhibitors of Influenza NS1 Protein Function; Potency, µM (series often up to 46.1 µM), for inactives: at the top dose activity, positive = more growth; hit rate 0.4% among 270,000; note: potency is the fitted concentration of half-maximal effect; actives are rising curves; nearly all actives have a fitted effect of over 50% in size
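Growth recovery, yeast-based: influenza A NS1 expressed in S. cerevisiae causes slow growth, and suppressors are detected by OD600. The parent strain without NS1 is used as positive control.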
Shiga inhibitor: A qHTS for Small Molecule Inhibitors of Shiga Toxin | AID 2315, 2010 | inhibition, % at 38.7 µM | hit rate 9.2% among 290,000 | Vero cells, Shiga toxin protein synthesis inhibition reporter; in the data active = inhibition mostly above about 28%, no sharp cut-off; inactive = mostly below about 43%; note: 0% is about no effect
CHX counter: Cycloheximide Counterscreen for Small Molecule Inhibitors of Shiga Toxin; cell reporter, cycloheximide protein synthesis inhibition counterscreen; hit rate 12% among 300,000; max response, %; in the data active = max response mostly above about 13%, no sharp cut-off; inactive = mostly below about 14%; note: read at 38.3 µM for the half of the compounds with a filed dose; 0% is about no effect
Numbers without * were called inactive; i = inactive; ? = inconclusive; / = no result given. Only a selection was taken, and hits are over-represented in it overall. Unless noted, calls come from the whole dose curve.

SMILES	TbPYK inhibitor	LmPK inhibitor	SARS PLP yeast	NS1 inh	Shiga inhibitor	CHX counter
COc1ccccc1C(=O)Nc1ccc2c3c(cccc13)CC2	-4%	0%	-1%	-7%	87*	38*
COC(=O)C(NC(C)=O)(Nc1nc2ccc(S(C)(=O)=O)cc2s1)C(F)(F)F (stereo not drawn)	0%	2%	-2%	1%	-4	1
CC(C)OC(=O)c1cccc(NC(=O)c2ccccc2)c1	2%	7%	-25%	-12%	69*	26*
CCOC(=O)C1=C(c2ccccc2)N=c2sc(=Cc3cc(OC)c(OC)c(OC)c3)c(=O)n2C1c1cccs1 (stereo not drawn)	7%	/	/	/	/	/
CCOc1ccc(-n2c(-c3ccc(Br)cc3)cc3c2CC(C)(C)CC3=O)cc1	0%	/	/	/	/	/
COc1ccccc1-c1ccc(=O)n(CC(=O)NCc2cccs2)n1	-4%	9%	3%	/	40*	26
CC(=O)c1cccc(NC(=O)c2ccc3c(c2)OCO3)c1	-15%	0%	-7%	-35%	/	52*
CC1=NN(S(=O)(=O)c2ccc(Cl)cc2Cl)C(=O)c2ccccc2O1	-4%	3%	0%	-67%	2	12*
COc1ccc(C2C3C=CCC(c4cccc(/C=C/c5ccccc5)c4)C3C(=O)N2Cc2ccccc2)cc1Cl (stereo not drawn)	/	/	/	/	36*	36*
CC(C)(C)c1ccc(NC(=S)NCCc2ccccn2)cc1	-24%	5%	-2%	-5%	29	17*
COc1cc(/C=N/NC(=O)c2ccccn2)ccc1OC(=O)c1ccccc1Br	-4%	-1%	-3%	-4%	71*	43*
CCOC(=O)c1sc2nccc(N(C)C)c2c1N=CNOCc1c(F)cccc1Cl	4%	6%	-13%	-1%	35	25*
CCC(=O)Nc1ccc(NC(=O)c2cccc3c(Br)cccc23)cc1	-10%	-2%	26%	-4%	-12	2
CN(C)c1ccc(S(=O)(=O)N2CCCCC2)cc1NC(=O)CCNC(=O)c1ccccc1Cl	0%	/	/	/	/	/
O=C(COC(=O)c1ccc(Br)o1)Nc1ccc(Br)cc1	-12%	/	2%	/	/	/
Cc1ccc(C)n1-c1ccc(-c2ccn[nH]2)cc1	1%	5%	-5%	/	71*	36*
CCOC(=O)c1c(C)c(C(=O)Nc2ccc3c(c2)OCCO3)c(C)n1CC	4%	-1%	1%	-18%	38	14
C[C@H](CO)N1C[C@H](C)[C@@H](CN(C)S(=O)(=O)c2ccc(F)cc2)Oc2ccc(NC(=O)NC3CCCCC3)cc2C1=O	2%	/	-1%	/	/	/
FC(F)(F)c1ccc(NCc2ccccn2)nc1	3%	-3%	-2%	2%	97*	56*
CC(=O)c1ccc(N2CCN(C(=O)c3ccco3)CC2)c(F)c1	-26%	0%	-5%	3%	59*	48*
O=C(NCC(=O)N1CCCC(C(F)(F)F)C1)c1ccco1 (stereo not drawn)	-10%	/	5%	/	/	/
Cc1cc(=O)oc2cc(OC(=O)C3CCN(C(=O)c4ccc(F)cc4)CC3)ccc12	-10%	/	-17%	/	/	/
CN1/C(=C\C=C2/SC(=S)NC2=O)C(C)(C)c2ccccc21	-8%	?	0%	1%	-1	-3
CN1[C@@H]2CC[C@H]1CC(OC(=O)[C@@H](O)c1ccccc1)C2 (stereo partly drawn)	6%	/	/	-3%	/	/
Fc1ccccc1-c1nc(-c2ccc(Cl)cc2)no1	-1%	/	/	/	/	/
SMILES	TbPYK inhibitor	LmPK inhibitor	SARS PLP yeast	NS1 inh	Shiga inhibitor	CHX counter
O=C(Nc1nnc(COc2ccc(F)cc2)s1)c1ccco1	-9%	-2%	0%	-76%	12	5
COC(=O)c1ccc2nc(-c3ccccc3)c(Cc3ccccc3OC)n2c1	2%	/	/	/	/	/
O=C(NCCc1ccccc1)c1ccccc1NS(=O)(=O)N1CCCC1	-1%	-6%	-2%	-45%	43*	33*
CCOc1cc(-c2ccccc2)nc(N)n1	-4%	-14%	30%	?	106*	49*
CCN(CC)C(=O)Nc1ccc(C(=O)OC)cc1	-7%	1%	-3%	2%	13	16*
Cn1c(C(=O)NCC2CCCO2)cc2oc3ccccc3c21 (stereo not drawn)	5%	0%	-3%	-10%	103*	35*
CCOC(=O)c1sc(Nc2ccccc2)nc1C	-3%	-1%	-1%	-55%	56*	52*
Cc1cc(-c2nc(-c3ccncc3)no2)ccc1[N+](=O)[O-]	-6%	-6%	-3%	2%	88*	33*
Cc1ccc(CNC(=O)CSc2nc(=O)n3ccc(C)cc3n2)cc1	-3%	/	/	/	/	/
NC(=O)c1ccc(Oc2ccc(Cl)cc2)c([N+](=O)[O-])c1	1%	-6%	-2%	1%	-2	0
CN1C(=O)C2(c3ccccc31)N(C)CC(c1ccccn1)C21SC(=S)N(Cc2ccco2)C1=O (stereo not drawn)	0%	5%	-14%	-70%	27	32*
CC(C)c1ccc(/C=N/NC(=O)c2cc(-c3cccc([N+](=O)[O-])c3)n[nH]2)cc1	3%	3%	0%	2%	24	-1
CC1CCCN(C(=O)Nc2ccc(Br)cc2Cl)C1 (stereo not drawn)	3%	-1%	1%	-12%	96*	45*
CC(C)c1ccc2oc(-c3ccc(NC(=O)c4ncn[nH]4)cc3)nc2c1	4%	2%	-11%	5%	86*	49*
Cc1nc(-c2ccc(S(=O)(=O)N3CCN(C4c5ccccc5-c5ccccc54)CC3)s2)cs1	-12%	6%	1%	0%	94*	30*
CCCCn1c(N)c(N(CCOC)C(=O)c2ccc(C)o2)c(=O)[nH]c1=O	2%	/	/	/	/	/
Cc1ccc(-c2cc(-c3ccc(C)cc3)[n+](-c3ccccc3)c(-c3ccc(C)cc3)c2)cc1	1%	/	-2%	/	/	/
c1ccc(CCCc2nc(-c3cccnc3)no2)cc1	2%	-7%	-8%	-17%	43*	19*
CCCN(CCC)S(=O)(=O)c1ccc(C(=O)Nc2nc3c(s2)CCc2ccccc2-3)cc1	-8%	8%	-7%	-5%	-7	-2
COc1ccccc1NC(=O)c1sc2nc(C)c(C(=O)Nc3ccc(C)cc3C)c(-c3ccc(Br)cc3)c2c1N	-8%	/	/	/	/	/
O=C(Nc1nccs1)c1ccc(Cl)nc1	0%	0%	-4%	-1%	23	26
O=C(CNC(=O)c1ccccc1F)N/N=C/c1cccnc1	5%	-2%	4%	-8%	16	31*
CCOC(=O)C1Oc2ccccc2C(c2ccccc2)=C1C(C)=O (stereo not drawn)	/	/	/	/	i	4
NC(=O)c1c(NC(=O)c2nc(SCc3ccccc3F)ncc2Cl)sc2c1CCCC2	4%	/	/	/	/	/
CSc1nc2ccc(NC(=O)c3ccc(F)c(F)c3)cc2s1	-7%	-4%	-1%	/	41*	39*
Cc1ccccc1-c1nnc(SCC(=O)N2CCCCC2)o1	-5%	/	/	/	/	/

Bioassay records deposited in PubChem BioAssay by National Center for Advancing Translational Sciences (NCATS).
